PubChem BioAssay (Tox21)
Results filed as inconclusive are left out. Activity calls are given as the source filed them. Unless noted, calls follow the shape of the dose curve; as a rule, active = well fitted curve in the direction sought with a large enough effect in the repeat runs; inconclusive = weak or mixed curves; inactive = no such curve, though single readings can be large; an effect the other way counts as inactive or inconclusive. Non-standard residues stand in square brackets, D forms with d. Residues, ends and D or L forms follow the SMILES beside them. *: point of attachment. Sta = CC(C)C[C@H](N)[C@@H](O)CC(=O)O; Isovaleryl = CC(C)CC(=O)*

experiment: qHTS assay to identify small molecule antagonists of the progesterone receptor (PR) signaling pathway - cell viability counter screen (AID 1346798); conditions: PR-UAS-bla HEK293T viability, CellTiter-Glo luminescence, 16 h; series mostly up to 92.4 µM; activity change, negative = cytotoxicity: at the top concentration; also: nearly all actives have a fitted effect of over 50% in size
How it was run: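 Counter screen for cytotoxicity: viability of PR-UAS-bla HEK293T cells was measured with CellTiter-Glo luminescence following 16 hr compound exposure in the presence of R5020.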
% is scaled to controls: 0 for no effect and ±100 for the full control effect.

| SMILES | activity change, negative = cytotoxicity |
| --- | --- |
| Cc1ccc(O)c(C(=O)c2ccccc2)c1 | -6.83% (inactive) |
| C=CCN1CCc2nc(N)sc2CC1 | 10.9% [at 42.5 µM] (inactive) |
| CSC(=O)c1cccc2nnsc12 | 10% (inactive) |
| COC(=O)c1cc(Cl)c(NC(C)=O)cc1OC | 4.7% [at 42.5 µM] (inactive) |
| Cc1ccc2ccccc2n1 | 5.57% (inactive) |
| CCCCCC(=O)CC | 0.259% (inactive) |
| CCCOc1ccc(C(=O)OCCN(CC)CC)cc1N | -14% [at 42.5 µM] (inactive) |
| O=c1c(O)c(O)c1=O | -4.05% (inactive) |
| CC(C)OCCO | -1.1% (inactive) |
| CCCCCCCCC1CO1 (stereo not drawn) | -0.273% (inactive) |
| CC(C)C(C)C | -0.775% (inactive) |
| CC1(C)CC(N)CC(C)(C)N1 | 6.92% (inactive) |
| CCCC[O][Al]([O]CCCC)[O]CCCC | 10.9% (inactive) |
| N=C(N)N1CCc2ccccc2C1 | 3.01% [at 8.39 µM] (inactive) |
| O=C1CC2(CCCC2)CC(=O)N1CCNCC1COc2ccccc2O1 (stereo not drawn) | -4.06% [at 42.5 µM] (inactive) |
| CC(C)OC(=O)C(C(=O)OC(C)C)=C1SC=CS1 | 7.38% [at 42.5 µM] (inactive) |

| SMILES | activity change, negative = cytotoxicity |
| --- | --- |
| CCC(C)c1nccnc1OC (stereo not drawn) | 18.4% (inactive) |
| CC(=O)OC/C=C(/C)CCC=C(C)C | 10.5% (inactive) |
| CCCCCCCCCCCCCCCC/C=C/C1CC(=O)OC1=O (stereo not drawn) | 9.74% [at 42.5 µM] (inactive) |
| CCCC(=O)OC | 2.05% (inactive) |
| COC(=O)C(c1ccccc1Cl)N1CCc2sccc2C1 (stereo not drawn) | -23.1% [at 42.5 µM] (inactive) |
| CCN(CC)CC(=O)Oc1ccc(NC(C)=O)cc1 | 1.1% [at 42.5 µM] (inactive) |
| CC(C)CC(=O)N[C@H](C(=O)N[C@H](C(=O)N[C@@H](CC(C)C)[C@@H](O)CC(=O)N[C@@H](C)C(=O)N[C@@H](CC(C)C)[C@@H](O)CC(=O)O)C(C)C)C(C)C (Isovaleryl-VV[Sta]A[Sta]-OH) | 0.809% [at 42.5 µM] (inactive) |
| Cc1cc(N)no1 | -0.282% (inactive) |
| CC(=O)Nc1ccc(OCCOCCOc2ccc(NC(C)=O)cc2)cc1 | 7.96% [at 42.5 µM] (inactive) |
| CC(C)(Sc1cc(C(C)(C)C)c(O)c(C(C)(C)C)c1)Sc1cc(C(C)(C)C)c(O)c(C(C)(C)C)c1 | 2.46% [at 42.5 µM] (inactive) |
| N=C(N)S(=O)O | -7.57% (inactive) |
| O=C(O)CCCCCCCCCC(=O)O | -0.155% (inactive) |
| Cc1nnc(C(=O)NC(C)(C)c2nc(C(=O)NCc3ccc(F)cc3)c(O)c(=O)n2C)o1 | 4.42% [at 42.5 µM] (inactive) |
| CC/C=C\CCOC(=O)c1ccccc1 | 6.29% (inactive) |
| C=CCCCCCCCCCCCCCC | 6.76% [at 18.9 µM] (inactive) |
| CC12CCCC=C1C(=O)OC2=O (stereo not drawn) | 19.3% (inactive) |

experiment: qHTS assay to identify small molecule agonists of the progesterone receptor (PR) signaling pathway - cell viability counter screen (AID 1346799; calls by dose curve; also: nearly all actives have a fitted effect of over 45% in size); conditions: PR-UAS-bla HEK293T viability, CellTiter-Glo luminescence, 16 h; series mostly up to 92.4 µM; activity change, negative = cytotoxicity: at the top concentration
How it was run: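 Cells (PR-UAS-bla HEK293T) are plated at 3,000/well in 2% charcoal-stripped FBS medium, rested 6 hr, dosed and incubated 16 hr at 37C. CellTiter-Glo is then added and luminescence measured after 30 min at room temperature.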

| SMILES | activity change, negative = cytotoxicity |
| --- | --- |
| Cc1ccc(O)c(C(=O)c2ccccc2)c1 | -18.6% (inactive) |
| Cc1ccc2ccccc2n1 | 14.8% (inactive) |
| O=c1c(O)c(O)c1=O | 17.7% (inactive) |
| C[n+]1ccccc1/C=N/O | 6.78% [at 42.5 µM] (inactive) |
| CCCCCCCCC1CO1 (stereo not drawn) | 7.16% (inactive) |
| O=C(c1ccccc1)c1cccc(O)c1 | 59.1% (inactive) |
| CC(C)C(C)C | -3.61% (inactive) |
| CC1(C)CC(N)CC(C)(C)N1 | 0.0262% (inactive) |
| CCCC[O][Al]([O]CCCC)[O]CCCC | -12.7% (inactive) |
| N=C(N)N1CCc2ccccc2C1 | 0.346% [at 8.39 µM] (inactive) |
| CCC(C)c1nccnc1OC (stereo not drawn) | 8.47% (inactive) |
| CC(=O)OC/C=C(/C)CCC=C(C)C | -4.54% (inactive) |
| CCCCCCCCCCCCCCCC/C=C/C1CC(=O)OC1=O (stereo not drawn) | 1.18% [at 42.5 µM] (inactive) |
| CCCC(=O)OC | 0.334% (inactive) |
| COC(=O)C(c1ccccc1Cl)N1CCc2sccc2C1 (stereo not drawn) | 0.229% [at 42.5 µM] (inactive) |
| CCN(CC)CC(=O)Oc1ccc(NC(C)=O)cc1 | 4.53% [at 42.5 µM] (inactive) |
| CC(C)CC(=O)N[C@H](C(=O)N[C@H](C(=O)N[C@@H](CC(C)C)[C@@H](O)CC(=O)N[C@@H](C)C(=O)N[C@@H](CC(C)C)[C@@H](O)CC(=O)O)C(C)C)C(C)C (Isovaleryl-VV[Sta]A[Sta]-OH) | 3.15% [at 42.5 µM] (inactive) |
| Cc1cc(N)no1 | -12.6% (inactive) |
| CC(=O)Nc1ccc(OCCOCCOc2ccc(NC(C)=O)cc2)cc1 | -9.29% [at 42.5 µM] (inactive) |
| O=C1Nc2ccccc2C1=O | -0.833% (inactive) |
| N=C(N)S(=O)O | 1.52% (inactive) |
| CCCC(C)C(O)CC (stereo not drawn) | -12.1% (inactive) |
| O=C(O)CCCCCCCCCC(=O)O | -2.09% (inactive) |
| NC[C@H]1O[C@H](O[C@H]2[C@H](O)[C@@H](O[C@H]3O[C@H](CO)[C@@H](O)[C@H](N)[C@H]3O)[C@H](N)C[C@@H]2N)[C@H](N)[C@@H](O)[C@@H]1O | 1.42% [at 19 µM] (inactive) |
| Cc1nnc(C(=O)NC(C)(C)c2nc(C(=O)NCc3ccc(F)cc3)c(O)c(=O)n2C)o1 | -0.191% [at 42.5 µM] (inactive) |
| CC/C=C\CCOC(=O)c1ccccc1 | -0.128% (inactive) |
| C=CCCCCCCCCCCCCCC | 11.1% [at 19 µM] (inactive) |
| CC12CCCC=C1C(=O)OC2=O (stereo not drawn) | 1.67% (inactive) |
| CCCCN1C(=O)c2ccccc2C1=O | -0.127% (inactive) |

experiment: qHTS assay to identify small molecule antagonists of the TGF-beta/Smad signaling pathway - cell viability counter screen (AID 1346824); conditions: SBE-bla HEK293T viability, CellTiter-Glo luminescence; series mostly up to 76.8 µM; viability change, negative = cytotoxic: at the top concentration; also: nearly all actives have a fitted effect of over 50% in size
How it was run: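 SBE-bla HEK 293T cells were plated overnight at 37 C, then given compounds in DMSO plus TGF-beta1 (added as 0.25 ng/mL solution) for 5 hr. After the bla read, CellTiter-Glo was added to the same wells and luminescence read after 30 min at room temperature.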

| SMILES | viability change, negative = cytotoxic |
| --- | --- |
| Cc1ccc(O)c(C(=O)c2ccccc2)c1 | -0.251% (inactive) |
| C=CCN1CCc2nc(N)sc2CC1 | 10.1% [at 35.3 µM] (inactive) |
| CSC(=O)c1cccc2nnsc12 | -16.2% (inactive) |
| Cc1ccc2ccccc2n1 | -9.68% (inactive) |
| CCCCCC(=O)CC | -2.13% (inactive) |
| CCCOc1ccc(C(=O)OCCN(CC)CC)cc1N | 0.0734% [at 35.3 µM] (inactive) |
| O=c1c(O)c(O)c1=O | 10.3% (inactive) |
| CC(C)OCCO | 1.73% (inactive) |
| C[n+]1ccccc1/C=N/O | 1.15% [at 35.3 µM] (inactive) |
| CCCCCCCCC1CO1 (stereo not drawn) | -11.7% (inactive) |
| O=C(c1ccccc1)c1cccc(O)c1 | -5.29% (inactive) |
| CC(C)C(C)C | -0.386% (inactive) |
| CC1(C)CC(N)CC(C)(C)N1 | 4.65% (inactive) |
| CCCC[O][Al]([O]CCCC)[O]CCCC | 12.6% (inactive) |
| N=C(N)N1CCc2ccccc2C1 | -7.19% [at 6.97 µM] (inactive) |
| O=C1CC2(CCCC2)CC(=O)N1CCNCC1COc2ccccc2O1 (stereo not drawn) | 1.63% [at 35.3 µM] (inactive) |

| SMILES | viability change, negative = cytotoxic |
| --- | --- |
| CC(C)OC(=O)C(C(=O)OC(C)C)=C1SC=CS1 | -0.403% [at 35.3 µM] (inactive) |
| CCC(C)c1nccnc1OC (stereo not drawn) | 2.98% (inactive) |
| CC(=O)OC/C=C(/C)CCC=C(C)C | 20.6% (inactive) |
| CCCCCCCCCCCCCCCC/C=C/C1CC(=O)OC1=O (stereo not drawn) | 0.388% [at 35.3 µM] (inactive) |
| COC(=O)C(c1ccccc1Cl)N1CCc2sccc2C1 (stereo not drawn) | 0.597% [at 35.3 µM] (inactive) |
| CCN(CC)CC(=O)Oc1ccc(NC(C)=O)cc1 | 8.27% [at 35.3 µM] (inactive) |
| CC(C)CC(=O)N[C@H](C(=O)N[C@H](C(=O)N[C@@H](CC(C)C)[C@@H](O)CC(=O)N[C@@H](C)C(=O)N[C@@H](CC(C)C)[C@@H](O)CC(=O)O)C(C)C)C(C)C (Isovaleryl-VV[Sta]A[Sta]-OH) | 4.96% [at 35.3 µM] (inactive) |
| CC(=O)Nc1ccc(OCCOCCOc2ccc(NC(C)=O)cc2)cc1 | -26% [at 35.3 µM] (inactive) |
| CC(C)(Sc1cc(C(C)(C)C)c(O)c(C(C)(C)C)c1)Sc1cc(C(C)(C)C)c(O)c(C(C)(C)C)c1 | 11.1% [at 35.3 µM] (inactive) |
| N=C(N)S(=O)O | 0.679% (inactive) |
| CCCC(C)C(O)CC (stereo not drawn) | -0.761% (inactive) |
| O=C(O)CCCCCCCCCC(=O)O | -0.0766% (inactive) |
| CC/C=C\CCOC(=O)c1ccccc1 | 12.6% (inactive) |
| C=CCCCCCCCCCCCCCC | -0.4% [at 15.8 µM] (inactive) |
| CC12CCCC=C1C(=O)OC2=O (stereo not drawn) | -0.321% (inactive) |
| CCCCN1C(=O)c2ccccc2C1=O | -1.85% (inactive) |
